Compound activity as filed in PubChem BioAssay.
IMPase cell inh: cell-permeable inhibitors of inositol monophosphatase (IMPase) | inhibition (IP1 accumulation), % at 46.1 µM | AID 901 | 120,000 tested, under 10 active | CHO-M1 cells, IP1 accumulation, HTRF TR-FRET ratio; active means well fitted curve in the direction sought with a large enough effect in the signal ratio, not every such curve was filed as active; inconclusive means small, poorly fitted or top-dose-only effect, or a change in a side signal; inactive means no such curve, though single readings can be large or run the other way; the % refers to the signal ratio;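 further: cells stimulated with carbachol in lithium chloride buffer; plate controls were DMSO basal wells for no effect and reference inhibitor wells for full effect; higher means more IMPase inhibition seen as more IP1 and lower FRET ratio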
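The IP-One HTRF competitive assay in carbachol-stimulated CHO-M1 cells quantifies cellular IP1. Compounds spanned up to 46 uM final, and activity is expressed as AC50 from concentration-response fits of the ratio and donor data.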
HTT cytoprotect: protects HTT-Q103 PC12 cells, measured by ATP; AID 1471; Potency, µM (highest dose often 56.4 µM), for the others: cytoprotection (ATP increase), usual class: activators; 0.14% of 230,000 active; PC12 HTT-Q103 induced, cytoprotection, ATP luminescence, 40 h; further: potency means the concentration at half of the fitted maximal effect; % of control where 0% means no effect; nearly all actives have a fitted effect of over 45% in size
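Rat PC12, Q103 Htt exon1-GFP fusion, ecdysone promoter; tebufenozide inducer 100 nM final; compound titration; qHTS, 1500 cells/well; ATPlite luminescent read.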
HttQ103 aggreg: reduces HttQ103-GFP aggregates in PC12 cells. PC12 HttQ103-GFP aggregates, Acumen cytometry, 40 h. Potency, µM (doses to about 46.1 µM), without a hit: at the highest dose activity change, negative = inhibition, hits mostly inhibitors. 1.1% of 220,000 active; further: potency means the concentration at half of the fitted maximal effect; on the % scale 0 is the no-effect control and ±100 the full control effect; nearly all actives have a fitted effect of over 60% in size
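Aggregate formation scored by laser-scanning cytometer (488 excitation, 500–530 emission) in lysed PC12 cells expressing Q103-GFP after 100 nM tebufenozide induction; library tested in dose series, with ATPLite reagent added in the multiplex.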
IMPase Li inh: membrane-permeable IMPase blocker, potentiated with lithium | CHO-M1 cells, IP1 TR-FRET (IP-One), carbachol + lithium | Potency, µM (doses to about 59.4 µM), for inactives: at the highest dose activity, negative = IMPase inhibition, most hits filed as inhibitors | 0.35% of 210,000 active;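 further: IP1 builds up when IMPase is blocked and the TR-FRET signal falls; potency means the concentration at half of the fitted maximal effect; plate controls were basal vehicle for no effect and high inhibitor control for full effect; nearly all actives have a fitted effect of over 50% in size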
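CHO-M1, 2000 cells/well, 16–30 h culture; cpd + low Li+, 30 min 37C; lysis with d2-IP1/Eu-anti-IP1 Ab, 10 min RT; TR-FRET 665/620 ratio and 620 channel; AC50 via Hill.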
HPGD inh: inhibitors of human 15-hydroxyprostaglandin dehydrogenase (HPGD); purified HPGD, NADH fluorescence kinetic, PGE2 substrate; Potency, µM, for inactives: top-dose activity change, negative = inhibition, most hits filed as inhibitors; 4.3% of 150,000 active; active means well fitted inhibition curve with a large enough effect, not every such curve was filed as active; inconclusive means small, poorly fitted or top-dose-only effect, or another doubt; inactive means no such curve, though single readings can be large or run the other way; further: potency means the concentration at half of the fitted maximal effect; on the % scale 0 is the no-effect control and ±100 the full control effect
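NADH formation kinetics: reaction with 30 uM PGE2 and 1 mM NAD+ (final), 20 nM enzyme, Tris-HCl pH 8 with Tween 20, after 15 min compound preincubation at room temperature. Fluorescence change, last versus first of five reads.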
ALDH1A1 block: inhibitors of human aldehyde dehydrogenase 1A1; Purified ALDH1A1, NADH fluorescence, propionaldehyde substrate; Potency, µM (series often up to 75.3 µM), for inactives: at the highest dose activity, negative = inhibition, actives largely listed as inhibitors; 7.3% of 220,000 active; AID 1030; active means well fitted inhibition curve with a large enough effect, not every such curve was filed as active; inconclusive means small, poorly fitted or top-dose-only effect, or another doubt; inactive means no such curve, though single readings can be large or run the other way;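 further: potency means the concentration at half of the fitted maximal effect; plate controls were no enzyme wells and a reference inhibitor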
Target sequence (P00352 whole entry, looked up): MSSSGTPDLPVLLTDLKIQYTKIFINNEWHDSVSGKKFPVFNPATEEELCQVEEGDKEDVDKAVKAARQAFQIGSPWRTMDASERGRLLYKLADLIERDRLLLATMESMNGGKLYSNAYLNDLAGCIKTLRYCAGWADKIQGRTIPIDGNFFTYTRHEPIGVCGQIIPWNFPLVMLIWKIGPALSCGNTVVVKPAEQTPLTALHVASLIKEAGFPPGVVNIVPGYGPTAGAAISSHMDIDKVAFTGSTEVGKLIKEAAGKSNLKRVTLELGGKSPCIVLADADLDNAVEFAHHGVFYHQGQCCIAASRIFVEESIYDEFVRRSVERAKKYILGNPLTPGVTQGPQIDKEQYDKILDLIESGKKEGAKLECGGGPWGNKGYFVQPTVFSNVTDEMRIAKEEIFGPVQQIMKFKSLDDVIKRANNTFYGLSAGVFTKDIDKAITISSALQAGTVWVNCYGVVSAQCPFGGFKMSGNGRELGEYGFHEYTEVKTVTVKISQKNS
An asterisk follows results filed as active; ? = inconclusive; . = no result given; [ ] = another dose, or the depositor's remark. Only some compounds are listed: those with a hit (about 9.4% of all), similar ones and a draw of the others. Unless noted, the call rests on the fitted dose curve; in most records, active means well fitted curve in the direction sought with a large enough effect; inconclusive means small, poorly fitted or top-dose-only effect, or another doubt; inactive means no such curve, though single readings can be large; an effect the other way counts as inactive or inconclusive.

SMILES	IMPase cell inh	HTT cytoprotect	HttQ103 aggreg	IMPase Li inh	HPGD inh	ALDH1A1 block
O=C(N/N=C/C=C\c1ccco1)c1cccs1	.	-47%	0%	12%	.	28µM*
c1ccc(B2OC[C@@H]3OB(c4ccccc4)O[C@H]([C@@H]4COB(c5ccccc5)O4)[C@@H]3O2)cc1	.	2%[10 µM]	.	-5%	-4%	8%[13.5 µM]
O=C(NCc1ccco1)c1ccc2c(c1)C(=O)N(C1CCCCC1)C2=O	3	1%	0%	15%[38.3 µM]	-4%	?
CC(C)CC(c1nnnn1Cc1ccccc1)N1CCN(C(=O)c2ccco2)CC1 (stereo not drawn)	-4	-3%[10 µM]	-2%	45%[38.3 µM]	0%	25µM*
CCCC(=O)Nc1sc2c(c1C#N)CCCC2	0	-23%	-11%	-5%[38.3 µM]	-15%	?
COC(=O)c1cc2oc(C)cc2n1CC(=O)N1CCCc2ccccc21	7	-12%	23%	17%[38.3 µM]	-17%	20µM*
O=C(Nc1ccc(Cl)cc1)/C(=C/c1ccc([N+](=O)[O-])cc1)c1nc2ccccc2s1	.	-197%	7.1µM*	9%	.	-4%
CCN(CC)S(=O)(=O)c1cc(C(=O)NCCN2CCOCC2)ccc1Cl	.	36%[10 µM]	0%	-3%	.	0%
COc1ccc(CNC(=S)Nc2ccccc2-c2ccccc2)cc1	.	-30%	-29%	10%	.	22µM*
CCn1c(SCC(=O)NCc2ccco2)nnc1-c1cccs1	2	2%	?	29%[38.3 µM]	25µM*	8.9µM*
O=C(CSc1nnc(-c2cccnc2)n1Cc1ccco1)c1ccc(Br)cc1	1	-8%	-1%	3%[38.3 µM]	28µM*	-19%
Cn1c(C(=O)N2CCCC(C(=O)NCc3cccs3)C2)cc2sccc21 (stereo not drawn)	-8	-8%	10%[9.22 µM]	12%[38.3 µM]	-25%	?
Cc1ccc(NNC2CC(=O)N(c3cccc(Cl)c3)C2=O)cc1 (stereo not drawn)	.	-27%	6%	4%	.	25µM*
CC(c1ccccc1)N1C(=O)C2C3C=CC(C4CC34)C2C1=O (stereo not drawn)	.	-4%[10 µM]	-3%[9.22 µM]	13%	.	7%
Cc1ccc(C(=O)c2cc(C)sc2NC(=O)CN2CCN(C(=O)c3ccco3)CC2)cc1	17	19%[10 µM]	?	.	.	25µM*
COc1ccc(NS(=O)(=O)c2ccc(O)c(C(=O)OCC(=O)Nc3ccc4c(c3)OCCO4)c2)cc1	.	30%[10 µM]	-1%	-7%	?	22µM*
CN(C(=S)Nc1ccc(Oc2ccccc2)cc1)c1ccc(O)cc1	.	.	-3%	31%	?	2.2µM*
CCOC(=O)CCc1c(C)nc(SCCCn2c(=O)[nH]c3ccccc32)c(C#N)c1C	-6	0%[0.074 µM]	-15%	20%[38.3 µM]	16µM*	32µM*
COC(=O)c1c(C)oc2ccc(N(C(=O)c3ccncc3)S(=O)(=O)c3c(C)cc(C)cc3C)cc12	-4	.	.	.	.	.
CCOC(=O)C1=C(Cc2ccc(C)cc2)C(=O)c2ccccc2C1=O	2	-47%	?	43%[38.3 µM]	13µM*	?
OCC(O)/C=N/Nc1nc2ccccc2s1 (stereo not drawn)	.	-16%	-12%	-5%	.	4%
CC1CCN(C(=O)C2CCC(CNS(=O)(=O)c3cccc4cccnc34)CC2)CC1 (stereo not drawn)	-2	11%	14%	-13%[38.3 µM]	0.89µM*	?
COc1ccc(Nc2oc(COc3ccc(OC)cc3)nc2C#N)cc1	16	12%[1.9 µM]	-10%	23%	?	-2%
C=C(C)C(=O)OCC1CN2C(CCC(C)C2c2ccc(Br)cc2)C(=O)O1 (stereo not drawn)	.	?	.	.	.	0%[13.5 µM]
N#CCC(=O)Nc1ccc(C(=O)NCc2cccc(Cl)c2)cc1	.	-11%[10 µM]	-16%[9.22 µM]	.	.	.
Nc1ccc(S(=O)(=O)NNC(=O)C(=O)NNc2ccccc2)cc1	.	14%[10 µM]	-3%	1%	-6%	-1%
COc1ccccc1CCn1c(=O)c(-c2cc(F)cc(F)c2)nc2cncnc21	.	24%	.	?	?	?
Cc1ccc2cc(C)c(SCC(=O)NCc3ccco3)nc2c1	.	-42%	8%	8%	.	14µM*
CCSC1=C(C#N)C(c2ccc(Cl)cc2)C2=C(CCCC2=O)N1 (stereo not drawn)	-2	-9%	-27%	26%[38.3 µM]	-15%	-9%
Cc1ccc(C(C(=O)NC2CCCC2)N(C(=O)Cc2cccs2)c2ccc(C)c(C)c2)o1 (stereo not drawn)	5[1.84 µM]	0%[10 µM]	20µM*	36%[38.3 µM]	-17%	-9%
